In PubChem BioAssay (EPA / NIEHS) one finds outcome and AC50 data, which are given here for 33 compounds.

What is called AC50 is the concentration at which the activity in the assay is half-maximal.

Where “and” joins values, the source holds several entries; their conditions need not be identical. Identical values can stand only once. Some compounds were tested as several samples or in several runs, with calls that do not always agree. Calls of active or inactive are those of the source. How the source made its calls: active means hit-call score of the fitted dose curve at least 0.9, where 1 is the maximum; inactive means score below 0.9.

Read-out in one test: Plasminogen Activator Inhibitor-1 (PAI1), SERPINE1 (gene 5054)
Briefly: BSK_BF4T_PAI1: BioMAP Diversity Plus: BF4T Assay for Plasminogen Activator Inhibitor-1 (PAI1) Biomarker Activity (AID 2284273). As to conditions: primary human bronchial epithelial cells with fibroblasts. In a few lines: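 Co-culture of human bronchial epithelial cells and dermal fibroblasts exposed to compound for 24 h. PAI-1 measured by ELISA; activity fitted in positive direction versus DMSO. Parallel SRB staining assessed overt cytotoxicity.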
`C=CC(=O)OCC(F)(F)C(F)(F)C(F)(F)C(F)(F)C(F)(F)C(F)(F)C(F)(F)C(F)F`: the result was inactive.

In the case of `OCC(F)(F)C(F)(F)C(F)(F)CO`, the outcome was inactive.

As to `CO[Si](C)(CCC(F)(F)C(F)(F)C(F)(F)C(F)(F)C(F)(F)C(F)(F)F)OC`, the result was inactive.

Read-out in a further test: not listed separately
Briefly: BSK_BF4T_SRB: Viability Assessment in the BioMAP Diversity Plus: BF4T Assay (AID 2284274).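 On AC50: total cell protein by sulforhodamine B staining as a cytotoxicity measure.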 As to conditions: primary human bronchial epithelial cells with fibroblasts. Put shortly: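 Co-culture of human bronchial epithelial cells and dermal fibroblasts (BioMAP BF4T) exposed 24 h. Total protein by sulforhodamine B staining (0.1% SRB after 10% TCA fixation, 560 nm) in parallel cultures; fitted vs DMSO.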
For the compound `COC(F)(C(F)F)C(F)(F)F` (stereo unspecified), the result was inactive.

Turning to `OC(O)C(F)(F)C(F)(F)F`, the result was inactive.

As for `O=C(O)CCC(F)(F)C(F)(F)C(F)(F)C(F)(F)C(F)(F)C(F)(F)C(F)(F)F`, the outcome was inactive.

As to `O=S(=O)(Cl)C(F)(F)C(F)(F)C(F)(F)C(F)(F)C(F)(F)C(F)(F)C(F)(F)C(F)(F)F`, the AC50 is 50.8 µM (active) and 46.8 µM (active).

In the case of `O=S(=O)(O)CCC(F)(F)C(F)(F)C(F)(F)C(F)(F)F`, the outcome was inactive.

On to `NC(=O)C(F)(F)C(F)(F)C(F)(F)C(F)F`, for which the result was inactive.

As to `C=CC(=O)OCC(F)(F)C(F)(F)C(F)(F)COC(=O)C=C`, the AC50 is 43.4 µM (active) and 47.1 µM (active).

As for `O=C(Cl)C(F)(F)C(F)(F)C(F)(F)C(F)(F)C(F)(F)C(F)(F)C(F)(F)F`, the outcome was inactive.

For the compound `NC(=O)C(F)(F)C(F)(F)C(F)(F)C(F)(F)C(F)(F)C(F)(F)C(F)(F)F`, the result was inactive.

Regarding `OCC(O)CC(F)(F)C(F)(F)C(F)(F)C(F)(F)F` (stereo unspecified), the outcome was inactive.

As for `FC(F)(F)C(F)(F)C(F)(F)C(F)(F)C(F)(F)C(F)(F)CC[Si](Cl)(Cl)Cl`, the result was inactive.

On to `OCC(F)(F)C(F)(F)C(F)(F)C(F)(F)C(F)(F)C(F)(F)CO`, for which the outcome was inactive.

`OCC(O)CC(F)(F)C(F)(F)C(F)(F)C(F)(F)C(F)(F)C(F)(F)C(F)(F)C(F)(F)F` (stereo unspecified): the outcome was inactive.

On to `NC(=O)C(F)(F)C(F)(F)C(F)(F)F`, for which the result was inactive.

In the case of `C=CC(=O)OCC(F)(F)C(F)(F)C(F)(F)C(F)(F)C(F)(F)C(F)(F)C(F)(F)C(F)F`, the result was inactive.

`O=C(F)C1(F)C(F)(F)C(F)(F)C(F)(F)C(F)(F)C1(F)F`: the outcome was inactive.

For the compound `O=S(=O)(OCC(F)(F)F)C(F)(F)C(F)(F)C(F)(F)C(F)(F)F`, the result was inactive.

In the case of `OCC(F)(F)C(F)(F)C(F)(F)CO`, the outcome was inactive.

Regarding `CNS(=O)(=O)C(F)(F)C(F)(F)C(F)(F)C(F)(F)C(F)(F)C(F)(F)C(F)(F)C(F)(F)F`, the outcome was inactive.

On to `O=C(O)C(F)(F)C(F)(F)C(F)(F)OC(F)(C(F)(F)F)C(F)(F)F`, for which the result was inactive.

For the compound `C[Si](Cl)(Cl)CCC(F)(F)C(F)(F)C(F)(F)C(F)(F)C(F)(F)C(F)(F)F`, the outcome was inactive.

With `C=CC(=O)OCCC(F)(F)C(F)(F)C(F)(F)C(F)(F)F`, the outcome was inactive.

For `NC(O)(C(F)(F)F)C(F)(F)F`, the outcome was inactive.

Consider `FC(F)(F)C(F)(F)C(F)(F)C(F)(F)C(F)(F)C(F)(F)C(F)(F)CCI`, for which the result was inactive.

Take `O=S(=O)(O)CCC(F)(F)C(F)(F)C(F)(F)C(F)(F)C(F)(F)C(F)(F)C(F)(F)C(F)(F)F`: the result was inactive.

`O=C(O)C(F)(F)C(F)(F)C(F)(F)OC(F)(F)F`: the result was inactive.

`FC(F)(F)C(F)(F)C(F)(F)CC1CO1` (stereo unspecified): the result was inactive.

As for `O=C(Cl)C(F)(F)C(F)(F)C(F)(F)C(F)(F)C(F)(F)C(F)(F)F`, the result was inactive.

Regarding `C=C(C)C(=O)OCC(F)(F)C(F)(F)C(F)(F)C(F)F`, the outcome was inactive.

In the case of `CN(C(=O)C(F)(F)C(F)(F)C(F)(F)F)[Si](C)(C)C`, the outcome was inactive.

As for `NCC(F)(F)C(F)(F)C(F)(F)C(F)(F)C(F)(F)C(F)(F)C(F)(F)C(F)(F)F`, the outcome was inactive.

With `CO[Si](C)(CCC(F)(F)C(F)(F)C(F)(F)C(F)(F)C(F)(F)C(F)(F)F)OC`, the outcome was inactive.

On to `NC(=O)C(F)(F)C(F)(F)C(F)(F)C(F)(F)C(N)=O`, for which the outcome was inactive.

Read-out in a further test: urokinase Plasminogen Activator (uPA), PLAU (gene 5328)
The test is described as follows: BSK_BF4T_uPA: BioMAP Diversity Plus: BF4T Assay for urokinase Plasminogen Activator (uPA) Biomarker Activity (AID 2284275). As to conditions: primary human bronchial epithelial cells with fibroblasts. In a few lines: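 Co-culture of human bronchial epithelial cells and dermal fibroblasts; uPA quantified by ELISA 24 hours after dosing, fitted relative to DMSO. Parallel SRB total-protein staining assessed overt cytotoxicity.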
Take `COC(F)(C(F)F)C(F)(F)F` (stereo unspecified): the result was inactive.

For the compound `OC(O)C(F)(F)C(F)(F)F`, the outcome was inactive.

For the compound `O=C(O)CCC(F)(F)C(F)(F)C(F)(F)C(F)(F)C(F)(F)C(F)(F)C(F)(F)F`, the result was inactive.

As to `O=S(=O)(Cl)C(F)(F)C(F)(F)C(F)(F)C(F)(F)C(F)(F)C(F)(F)C(F)(F)C(F)(F)F`, the concentration at half-maximal activity (AC50) is 30 µM (active) and the result was inactive.

Consider `O=S(=O)(O)CCC(F)(F)C(F)(F)C(F)(F)C(F)(F)F`, for which the outcome was inactive.

For the compound `NC(=O)C(F)(F)C(F)(F)C(F)(F)C(F)F`, the result was inactive.

In the case of `C=CC(=O)OCC(F)(F)C(F)(F)C(F)(F)COC(=O)C=C`, the AC50 was 30 µM (active) and 25.7 µM (active).

Turning to `O=C(Cl)C(F)(F)C(F)(F)C(F)(F)C(F)(F)C(F)(F)C(F)(F)C(F)(F)F`, the AC50 was 21.6 µM (active) and the outcome was inactive.

For the compound `NC(=O)C(F)(F)C(F)(F)C(F)(F)C(F)(F)C(F)(F)C(F)(F)C(F)(F)F`, the outcome was inactive.

For the compound `OCC(O)CC(F)(F)C(F)(F)C(F)(F)C(F)(F)F` (stereo unspecified), the outcome was inactive.

Regarding `FC(F)(F)C(F)(F)C(F)(F)C(F)(F)C(F)(F)C(F)(F)CC[Si](Cl)(Cl)Cl`, the outcome was inactive.

Take `OCC(F)(F)C(F)(F)C(F)(F)C(F)(F)C(F)(F)C(F)(F)CO`: the outcome was inactive.

For the compound `OCC(O)CC(F)(F)C(F)(F)C(F)(F)C(F)(F)C(F)(F)C(F)(F)C(F)(F)C(F)(F)F` (stereo unspecified), the result was inactive.

For the compound `NC(=O)C(F)(F)C(F)(F)C(F)(F)F`, the outcome was inactive.

As to `C=CC(=O)OCC(F)(F)C(F)(F)C(F)(F)C(F)(F)C(F)(F)C(F)(F)C(F)(F)C(F)F`, the outcome was inactive.

`O=C(F)C1(F)C(F)(F)C(F)(F)C(F)(F)C(F)(F)C1(F)F`: the result was inactive.

Take `O=S(=O)(OCC(F)(F)F)C(F)(F)C(F)(F)C(F)(F)C(F)(F)F`: the result was inactive.

As for `OCC(F)(F)C(F)(F)C(F)(F)CO`, the result was inactive.

On to `CNS(=O)(=O)C(F)(F)C(F)(F)C(F)(F)C(F)(F)C(F)(F)C(F)(F)C(F)(F)C(F)(F)F`, for which the outcome was inactive.

`O=C(O)C(F)(F)C(F)(F)C(F)(F)OC(F)(C(F)(F)F)C(F)(F)F`: the outcome was inactive.

For the compound `C[Si](Cl)(Cl)CCC(F)(F)C(F)(F)C(F)(F)C(F)(F)C(F)(F)C(F)(F)F`, the result was inactive.

Turning to `C=CC(=O)OCCC(F)(F)C(F)(F)C(F)(F)C(F)(F)F`, the outcome was inactive.

With `NC(O)(C(F)(F)F)C(F)(F)F`, the result was inactive.

On to `FC(F)(F)C(F)(F)C(F)(F)C(F)(F)C(F)(F)C(F)(F)C(F)(F)CCI`, for which the outcome was inactive.

Consider `O=S(=O)(O)CCC(F)(F)C(F)(F)C(F)(F)C(F)(F)C(F)(F)C(F)(F)C(F)(F)C(F)(F)F`, for which the result was inactive.

On to `O=C(O)C(F)(F)C(F)(F)C(F)(F)OC(F)(F)F`, for which the outcome was inactive.

Consider `FC(F)(F)C(F)(F)C(F)(F)CC1CO1` (stereo unspecified), for which the outcome was inactive.

In the case of `O=C(Cl)C(F)(F)C(F)(F)C(F)(F)C(F)(F)C(F)(F)C(F)(F)F`, the result was inactive.

As to `C=C(C)C(=O)OCC(F)(F)C(F)(F)C(F)(F)C(F)F`, the outcome was inactive.

As for `CN(C(=O)C(F)(F)C(F)(F)C(F)(F)F)[Si](C)(C)C`, the outcome was inactive.

For the compound `NCC(F)(F)C(F)(F)C(F)(F)C(F)(F)C(F)(F)C(F)(F)C(F)(F)C(F)(F)F`, the outcome was inactive.

With `CO[Si](C)(CCC(F)(F)C(F)(F)C(F)(F)C(F)(F)C(F)(F)C(F)(F)F)OC`, the outcome was inactive.

Consider `NC(=O)C(F)(F)C(F)(F)C(F)(F)C(F)(F)C(N)=O`, for which the result was inactive.
